GRK2 inh: human GRK2 inhibition via aptamer displacement; AID 488847; bead flow cytometry, FAM-aptamer displacement from GRK2; 0.59% of 330,000 active; inhibition of aptamer binding, % at 10 µM; P25098;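 active means inhibition of aptamer binding above 40%, roughly 3 SD of noise, on plates passing a quality check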;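 further: median bead fluorescence of bound FAM aptamer so fluorescent compounds give negative values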
Target sequence (P25098 whole entry, looked up): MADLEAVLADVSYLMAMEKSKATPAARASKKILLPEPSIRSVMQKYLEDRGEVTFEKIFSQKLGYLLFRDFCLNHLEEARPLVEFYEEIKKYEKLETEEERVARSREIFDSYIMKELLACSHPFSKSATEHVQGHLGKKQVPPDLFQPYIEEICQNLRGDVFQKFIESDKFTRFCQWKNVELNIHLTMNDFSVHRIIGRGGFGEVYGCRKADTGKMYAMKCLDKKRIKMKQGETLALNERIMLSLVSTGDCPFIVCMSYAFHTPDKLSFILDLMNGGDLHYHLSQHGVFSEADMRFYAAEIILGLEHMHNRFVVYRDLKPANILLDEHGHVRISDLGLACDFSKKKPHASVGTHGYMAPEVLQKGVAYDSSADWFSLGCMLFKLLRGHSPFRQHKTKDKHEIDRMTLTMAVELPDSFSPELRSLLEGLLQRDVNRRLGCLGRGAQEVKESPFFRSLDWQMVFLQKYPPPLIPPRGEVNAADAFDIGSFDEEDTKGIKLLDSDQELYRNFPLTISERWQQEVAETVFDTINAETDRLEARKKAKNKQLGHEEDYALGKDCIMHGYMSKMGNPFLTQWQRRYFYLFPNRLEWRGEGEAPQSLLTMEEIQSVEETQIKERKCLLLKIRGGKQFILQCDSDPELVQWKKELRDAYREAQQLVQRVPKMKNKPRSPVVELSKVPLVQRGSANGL
MEKK2wt PB1 HTS: raises or lowers MEK5 binding to wildtype human MEKK2 PB1 domain; Q9Y2U5; bead flow cytometry, Alexa488-MEK5 binding to MEKK2 WT; actives lie on both sides; binding response (% of control), % at 10 µM; 1.1% of 290,000 active; AID 1531; in the data active means binding response below about 67% or above about 130%
MEKK2 mut-MEK5: signal of MEK5 binding to mutant human MEKK2 PB1 domain; bead flow cytometry, Alexa488-MEK5 binding to MEKK2 mutant; AID 1530; 0.35% of 290,000 active; percent response, % at 10 µM; in the data active means percent response above about 24%, passing the limit was not always enough
MEKK3 PB1 HTS: MEKK3-MEK5 PB1 interaction, increase or decrease; 1.4% of 290,000 active; binding response (% of control), % at 10 µM; bead-based flow cytometry, Alexa488-MEK5 binding to MEKK3; actives lie on both sides; 0 = blocked by unlabeled MEK5, 100 = vehicle; Q99759;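 active means binding response more than 3 SD above or below the average of its plate-row segment, actives on both sides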;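 further: Alexa488 bead fluorescence after subtracting the streptavidin-only scavenger bead signal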
MEKK2wt confirm: raises or lowers MEK5 binding to wildtype human MEKK2, retest; shares compounds with MEKK3 PB1 HTS; bead flow cytometry, Alexa488-MEK5 binding to MEKK2 WT; actives lie on both sides; binding response (% of control), % at 10 µM; 2.4% of 5,900 active; in the data active means binding response below about 16% or above about 210%; inactive means in between
MEKK2mut-MEK5: signal of MEK5 binding to mutant human MEKK2, retest | shares compounds with MEKK3 PB1 HTS | bead flow cytometry, Alexa488-MEK5 binding to MEKK2 mutant | percent response, % at 10 µM | 2% of 5,900 active; in the data active means percent response mostly above about 71%, no sharp cut-off; inactive means mostly below about 38%;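 further: higher means compound restores mutant binding toward wildtype level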
MEKK3 confirm: MEKK3-MEK5 PB1 inhibition, single concentration confirmation | shares compounds with MEKK3 PB1 HTS | bead flow cytometry, Alexa488-MEK5 binding to MEKK3; stronger effect = lower value | binding response (% of control), % at 10 µM | 1.8% of 5,900 active | AID 1894;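 active means binding response below 72% of control, or above a set upper limit, though filed actives all read lower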;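 further: 100% = DMSO only wells and 0% = binding blocked by excess unlabeled MEK5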
* hit, by the source's call; nt = no result given; [ ] = remark or other dose. An excerpt weighted towards active compounds, which were near 2.5% of everything screened.

SMILES	GRK2 inh	MEKK2wt PB1 HTS	MEKK2 mut-MEK5	MEKK3 PB1 HTS	MEKK2wt confirm	MEKK2mut-MEK5	MEKK3 confirm
CCc1c(C)nc2c(Br)cccc2c1SCCC#N	3	102	2	143*	102	-2	101
CCc1ccc(-c2nc(CN3CCC(C(=O)NCc4ccccc4OC)CC3)c(C)o2)cc1	0	156*	16	104	114	3	104
Cc1nn(Cc2cccc(C(=O)N3CCCC(C)C3)c2)c(C)c1[N+](=O)[O-] (stereo not given)	1	100	-2	98	nt	nt	nt
CCN(CC)c1ccc(/C=N/N(c2ccccc2)c2ccccc2)c(O)c1	0	101	4	101	nt	nt	nt
COc1ccc(-c2nc(C#N)c(N3CCOCC3)o2)cc1OC	1	84	-10	77*[inhibitor]	100	2	97
C=C(C)Cn1c(CCn2c3ccccc3c3ccccc32)n[nH]c1=S	3	102	4	134*	91	1	101
O=C(CN1CCCC1)NCC12CC3CC(CC(C3)C1)C2	0	91	-5	82*[inhibitor]	101	3	103
Cc1cc(C(=O)Nc2ccccc2)oc(=O)c1	2	66	-25	49*[inhibitor]	99	-7	91
CCN1CCN(Cc2ccc(NC(=O)c3ccc(C)c(NC(=O)c4cccc5[nH]ccc45)c3)cc2C(F)(F)F)CC1	1	124	74*	106	187	55	100
O=C(Nc1cccc(S(=O)(=O)N2CCCCC2)c1)Nc1ccc(Cl)cc1Cl	2	141*	3	153*	126	10	105
COc1ccc(C(CCNCc2ccc(OC(C)C)cc2)c2ccccc2OC)cc1 (stereo not given)	0	199*	40*	111	198	70*	111
CCc1ccc(CCC(=O)Nc2ccc(OC)cc2)o1	4	103	2	104	nt	nt	nt
CCCCC1(CC(=O)OC)C(=O)N(c2ccccc2)N(c2ccccc2)C1=O	7	107	2	138*	102	-6	103
CC(=O)Nc1ccc(NC(=O)c2ccco2)cc1	6	85	-6	83	nt	nt	nt
COc1ccc(CNCCC(c2ccc(OC)cc2)c2ccccc2OC)cc1 (stereo not given)	0	147*	21	106	149	41	104
CCN(CC)C(=O)NC1CCCCCCC1	0	104	1	98	nt	nt	nt
CC(C)(C)NC(=O)COc1ccc(CNCc2cccs2)cc1	0	-1.0*[inhibitor]	-27	2.0*[inhibitor]	109	9	102
Cc1ccc(C(=O)OCC(=O)N(C)c2c(N)n(Cc3ccccc3)c(=O)[nH]c2=O)s1	2	nt	nt	nt	nt	nt	nt
CCN(CC)c1ccc(C=Nc2ccccc2C)c(O)c1	3	104	0	140*	89	-6	98
CC1=N/C(=C\c2ccc([N+](=O)[O-])cc2)C(=O)N1c1cc(Cl)ccc1C	0	52*[inhibitor]	-3	90	81	-17	95
CC(OC(=O)CSc1ccc([N+](=O)[O-])cc1)C(=O)NCc1ccccc1 (stereo not given)	0	nt	nt	nt	nt	nt	nt
CCOC(=O)C1CCN(S(=O)(=O)c2cn(C)cn2)CC1	0	93	-7	95	nt	nt	nt
CC1CCCCN1C(=O)CSc1nnc(-c2cccnc2)o1 (stereo not given)	2	97	-1	98	nt	nt	nt
Cc1ccc(NC(=O)c2ccc(NCCc3ccccc3)c([N+](=O)[O-])c2)cc1F	0	5.0*[inhibitor]	5	107	119	7	109
Cc1nc(-c2ccccn2)nc(SCC(=O)N2CCOCC2)c1Cl	1	114	29	129*	102	-3	105
SMILES	GRK2 inh	MEKK2wt PB1 HTS	MEKK2 mut-MEK5	MEKK3 PB1 HTS	MEKK2wt confirm	MEKK2mut-MEK5	MEKK3 confirm
COc1ccc2cc3c(N)nn(C(=O)c4ccccc4[N+](=O)[O-])c3nc2c1	5	98	-1	72*[inhibitor]	95	-3	97
CCOC(=O)CC1C(=O)NCCN1c1nc2ccc(C)cn2c(=O)c1/C=C1\SC(=S)N(CC(C)C)C1=O (stereo not given)	1	55*[inhibitor]	-7	94	93	-11	101
CSc1cccc(-n2ccc(=O)c(C)c2C)c1	4	108	11	107	nt	nt	nt
O=C(COc1ccc(Cl)cc1Cl)Nc1ccccc1F	2	nt	nt	nt	nt	nt	nt
Cc1cc(NC(=S)N(Cc2ccc(Br)cc2)Cc2ccc(C(=O)O)cc2)ccc1Cl	1	99	-4	102	nt	nt	nt
CCCCNC(=S)Nc1ccc(C(F)(F)F)cc1	1	90	-3	75*[inhibitor]	101	1	100
Cc1ccc(-c2csc(/C(C#N)=C/Nc3ccc4c(c3)OCCO4)n2)cc1	2	105	0	113	nt	nt	nt
CCc1cc(=O)oc2cc(C)cc(OCC(C)=O)c12	0	101	7	102	nt	nt	nt
CC(C)Cc1nnc(NC(=O)C2CSC3(C)CCC(=O)N23)s1 (stereo not given)	1	nt	nt	nt	nt	nt	nt
CCOc1ccccc1CN1CCNC(=O)C1CC(=O)NCc1nccn1CC (stereo not given)	0	99	-2	96	nt	nt	nt
CC(C)Oc1cccc(C(=O)C2CCCN(Cc3cccn3-c3ccccn3)C2)c1 (stereo not given)	0	174*	35	107	115	7	106
CCOc1cc(/C=N/NC(=O)CSc2nnc(C)s2)ccc1OCc1ccccc1Cl	6	101	-1	132*	106	3	102
O=c1[nH]ncc(NCc2ccc(Cl)cc2)c1Cl	0	107	0	132*	99	-4	101
CC(OC(=O)c1nn(C(C)C)c(=O)c2ccccc12)C(=O)Nc1ncc(Cl)cc1Cl (stereo not given)	3	103	1	105	nt	nt	nt
CC(=O)N1c2ccc(S(=O)(=O)N3CCC(C(=O)Nc4cccc(C(F)(F)F)c4)CC3)cc2CC1C (stereo not given)	0	100	3	101	nt	nt	nt
CCN1CCN(c2cc(C(C)(C)C)nc3c(-c4ccccc4)c(C)nn23)CC1	3	147*	21	104	131	12	103
CC(C)c1ccc(NC(=O)CCc2ccccc2)cc1	1	107	2	103	nt	nt	nt
COc1cccc(N(CC(=O)NC2CCCCC2)C(=O)CCC(=O)Nc2nc(C)cs2)c1	0	101	1	101	nt	nt	nt
CC1CC2(C)Oc3ccccc3CC2C(C)C1CNCCCN(C)C (stereo not given)	5	139*	21	103	113	4	95

Source: PubChem
